PubChem BioAssay (EPA / NIEHS)
Values joined by “and” are separate entries in the source; they are usually repeats but may differ in a detail not shown here. Identical values can stand only once. More than one record can exist for a structure, and the calls need not agree. Active and inactive are the calls of the source. The calls were made as follows: active = hit-call score of the fitted dose curve at least 0.9, where 1 is the maximum; inactive = score below 0.9.

Tests used:
Conditions in all cases: mRNA level, 48 h; actives raise or lower the signal
[1] = read-out: matrix metalloproteinase-3 (MMP3), MMP3 (gene 4314); experiment: LTEA_HepaRG_MMP3: Life Technologies and Expression Analysis (LTEA) Assay for matrix metalloproteinase-3 (MMP3) using HepaRG (AID 2283519)
How it was run: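 HepaRG cells (~100,000/well) in serum-free induction medium were dosed in duplicate for 48 h with an 8-point half-log series from 100 uM, 0.5% DMSO. MMP3 mRNA was quantified by Fluidigm TaqMan qRT-PCR, normalized to three housekeeping genes.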

[2] = read-out: Paternally Expressed 10 (PEG10), PEG10 (gene 23089); experiment: LTEA_HepaRG_PEG10: Life Technologies and Expression Analysis (LTEA) Assay for Paternally Expressed 10 (PEG10) using HepaRG (AID 2283520);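 as to AC50: PEG10 transcript by qRT-PCR normalised to ACTB GAPDH and POLR2A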
How it was run: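 Chemicals tested on HepaRG cells for 48 h, highest concentration 100 uM. PEG10 expression assessed by qRT-PCR relative to DMSO control.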

[3] = read-out: Protein phosphatase 2A (PPP2R4), PTPA (gene 5524); experiment: LTEA_HepaRG_PPP2R4: Life Technologies and Expression Analysis (LTEA) Assay for Protein phosphatase 2A (PPP2R4) using HepaRG (AID 2283522)
How it was run: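 Gene-expression endpoint in HepaRG hepatic cells: 48 h treatment across eight half-log concentrations up to 100 uM in 0.5% DMSO. PPP2R4 mRNA by qRT-PCR, normalized to three endogenous control genes.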

[4] = read-out: Phosphatase and tensin (PTEN), PTEN (gene 5728); experiment: LTEA_HepaRG_PTEN: Life Technologies and Expression Analysis (LTEA) Assay for Phosphatase and tensin (PTEN) using HepaRG (AID 2283523)
Experimental: LTEA_HepaRG is a cell based, multiplexed-readout assay that uses HepaRG, a human liver cell line, with measurements taken at 48 hours after chemical dosing on a 96-well plate.LTEA_HepaRG_PTEN is one of 102 assay component(s) measured in the LTEA HepaRG cell culture assay. It is a marker of Cell proliferation, survival, death.Data from the assay component LTEA_HepaRG_PTEN was analyzed into 1 endpoint. This assay endpoint, LTEA_HepaRG_PTEN, was analyzed with bidirectional fitting relative to DMSO as the negative control and baseline of activity. Using a type of inducible reporter, measures of mRNA induction for gain or loss-of-signal activity can be used to understand regulation of transcription factor activity. To generalize the intended target to other relatable targets, this assay endpoint is annotated to the phosphatase intended target family, where the subfamily is dual-specific phosphatase.
A total of 1060 chemcials from the ToxCast library were tested in eight-point concentration-response experiments. Cell culture and cytotoxicity assays were conducted at Thermo Fisher Scientific's Custom Services facility (Madison, WI). A single lot of human HepaRG cells (Thermo Fisher Scientific, Frederick, MD) was used for the cell culture experiments. 96-well format collagen type I coated plates of human HepaRG cells were prepared using established methods. Briefly, cryopreserved HepaRG cells were thawed, plated at a density of approximately 100,000 cells/well in HepaRG Thaw, Plate, and General Purpose media (HPRG770, Thermo Fisher Scientific), and incubated for 48 hours. 0.5% DMSO was selected as vehicle control to balance the requisite need of DMSO in HepaRG cultures to maintain differentiation (for example, baseline metabolism, proportions of hepatocytes vs. cholangiocytes), while enabling further hepatic receptor pathway activation (for example, PXR and CAR) in response to chemical exposure. 48 hours after plating, the culture medium was replaced with HepaRG Serum-Free Incudtion Media. Cells were exposed to each test chemical in duplicate and maintained in CO2 incubators for another 48 hours. Chemical plates were thawed to room temperature and 200x concentrations of treatment groups were prepared. 8-point conentration-reponse curves were made with the highest exposure at 100 uM, followed by half-log dilutions, all in 0.5% DMSO. Each test plate contained variouse controls, induction positive controls (1mM phenobarbital), cytotoxicity positive controls ([…] aflatoxin B1), vehicle controls (0.5% DMSO), and total lysis controls (0.5% DMSO). Cell morphology images were taken using an Essen IncuCyte FLR automated microscope, with six 96-well plates imaged in about 24 minutes. Images were captured and exported and JPEG files. Spent culture media was transfered to black-well plates for the LDH assay, and remaining media was sorted at -80 C for later use. Cells were treated with RLT buffer and frozen until shipped for gene expression analysis. Total RNA was isolated from the cell suspension in 75 uL of Buffer RLT (Qiagen, Germantown, MD 20874) by Quintiles/Expression Analysis (Durham, NC) using a custom isolation procedure. Total RNA from each plate well was transferred to a preamplification plate. Fluidigm's 96.96 Dynamic ArrayTM (Fluidigm, Amsterdam, the Netherlands) technology was used for gene expression analyses by quantitative reverse transcription polymerase chain reaction (qRT-PCR, performed by Quintiles/Expression Analysis, Durham, NC)89. Standard TaqManTM Assays (Applied Biosystems/ThermoFisher Scientific, Foster City, CA) were used to assess the expression of 93 genes selected based on their selectivity and sensitivity to important hepatic receptors known to be modulated by environmental chemicals; importance in human hepatocyte functionality; and hepatotoxicity. […]

[5] = read-out: solute carrier (SLC22A1), SLC22A1 (gene 6580); experiment: LTEA_HepaRG_SLC22A1: Life Technologies and Expression Analysis (LTEA) Assay for solute carrier (SLC22A1) using HepaRG (AID 2283524)
How it was run: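 Differentiated human HepaRG cells in serum-free induction medium, exposed 48 h in duplicate to 8-point half-log series from 100 µM top in 0.5% DMSO. SLC22A1 mRNA by TaqMan qRT-PCR normalized to ACTB, GAPDH, POLR2A; bidirectional fit versus DMSO.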

[6] = read-out: Pyruvate Dehydrogenase Kinase 4 (PDK4), PDK4 (gene 5166); experiment: LTEA_HepaRG_PDK4: Life Technologies and Expression Analysis (LTEA) Assay for Pyruvate Dehydrogenase Kinase 4 (PDK4) using HepaRG (AID 2283525)
How it was run: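 HepaRG cells plated 48 h, then switched to serum-free induction medium and exposed in duplicate for 48 h to 8 half-log concentrations from 100 uM in 0.5% DMSO. PDK4 mRNA measured by qRT-PCR, normalized to ACTB, GAPDH and POLR2A; bidirectional fit versus DMSO.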

[7] = read-out: NAD(P)H dehydrogenase [quinone] 1 (NQO1), NQO1 (gene 1728); experiment: LTEA_HepaRG_NQO1: Life Technologies and Expression Analysis (LTEA) Assay for NAD(P)H dehydrogenase [quinone] 1 (NQO1) using HepaRG (AID 2283526)
How it was run: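 Human HepaRG hepatic cells received chemicals for 48 h in serum-free induction medium with 0.5% DMSO, up to 100 uM. Expression was assessed by TaqMan qRT-PCR against housekeeping controls and fitted bidirectionally against DMSO.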

[8] = read-out: Nuclear factor erythroid 2-related factor 2 (Homo sapiens) (UniProt Q16236); experiment: LTEA_HepaRG_NFE2L2: Life Technologies and Expression Analysis (LTEA) Assay for Nuclear factor erythroid 2-related factor 2 (NFE2L2) Transcription Factor using HepaRG (AID 2283527)
How it was run: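 Differentiated human HepaRG cells, serum-free induction medium, exposed 48 h in duplicate to eight half-log concentrations up to 100 uM in 0.5% DMSO. NFE2L2 mRNA by Fluidigm TaqMan qRT-PCR, normalised to ACTB, GAPDH, POLR2A; bidirectional change versus DMSO.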

[9] = read-out: succinate dehydrogenase complex iron sulfur subunit B (SDHB), SDHB (gene 6390); experiment: LTEA_HepaRG_SDHB: Life Technologies and Expression Analysis (LTEA) Assay for succinate dehydrogenase complex iron sulfur subunit B (SDHB) using HepaRG (AID 2283528)
How it was run: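 SDHB transcript level read by TaqMan qRT-PCR, housekeeping-normalised (ACTB, GAPDH, POLR2A), after 48 h chemical treatment of plated HepaRG cells; eight concentrations top 100 uM, half-log steps, 0.5% DMSO, duplicates; fitted both directions against DMSO.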

[10] = read-out: Nuclear factor NF-kappa-B p105 subunit (Homo sapiens) (UniProt P19838); experiment: LTEA_HepaRG_NFKB1: Life Technologies and Expression Analysis (LTEA) Assay for Nuclear Factor Kappa B Subunit 1 (NFKB1) using HepaRG (AID 2283521)
How it was run: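 NFKB1 transcript was measured by TaqMan qRT-PCR on Fluidigm arrays, normalised to three housekeeping genes and fitted in both directions against 0.5% DMSO. HepaRG cells were dosed in duplicate for 48 h in serum-free induction medium, eight half-log steps from 100 uM.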

Measured: AC50

Chain of Nuclear factor erythroid 2-related factor 2 (Homo sapiens) (Q16236 whole entry, looked up): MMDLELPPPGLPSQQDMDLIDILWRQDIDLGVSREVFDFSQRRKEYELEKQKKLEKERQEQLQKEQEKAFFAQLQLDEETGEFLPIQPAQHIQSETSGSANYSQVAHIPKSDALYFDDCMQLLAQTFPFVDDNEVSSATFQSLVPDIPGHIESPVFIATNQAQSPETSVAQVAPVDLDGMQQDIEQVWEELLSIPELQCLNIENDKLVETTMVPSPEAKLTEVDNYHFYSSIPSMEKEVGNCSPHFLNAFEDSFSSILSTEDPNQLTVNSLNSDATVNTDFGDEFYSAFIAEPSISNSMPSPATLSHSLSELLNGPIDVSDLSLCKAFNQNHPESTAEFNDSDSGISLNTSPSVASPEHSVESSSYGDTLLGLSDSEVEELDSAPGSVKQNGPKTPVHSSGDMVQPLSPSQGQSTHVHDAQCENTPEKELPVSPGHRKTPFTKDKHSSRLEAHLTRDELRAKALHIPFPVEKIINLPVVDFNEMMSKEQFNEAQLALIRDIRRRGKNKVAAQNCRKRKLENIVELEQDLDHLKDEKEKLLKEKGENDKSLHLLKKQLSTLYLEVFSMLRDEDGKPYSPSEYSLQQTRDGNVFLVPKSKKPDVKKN
Chain of Nuclear factor NF-kappa-B p105 subunit (Homo sapiens) (P19838 whole entry, looked up): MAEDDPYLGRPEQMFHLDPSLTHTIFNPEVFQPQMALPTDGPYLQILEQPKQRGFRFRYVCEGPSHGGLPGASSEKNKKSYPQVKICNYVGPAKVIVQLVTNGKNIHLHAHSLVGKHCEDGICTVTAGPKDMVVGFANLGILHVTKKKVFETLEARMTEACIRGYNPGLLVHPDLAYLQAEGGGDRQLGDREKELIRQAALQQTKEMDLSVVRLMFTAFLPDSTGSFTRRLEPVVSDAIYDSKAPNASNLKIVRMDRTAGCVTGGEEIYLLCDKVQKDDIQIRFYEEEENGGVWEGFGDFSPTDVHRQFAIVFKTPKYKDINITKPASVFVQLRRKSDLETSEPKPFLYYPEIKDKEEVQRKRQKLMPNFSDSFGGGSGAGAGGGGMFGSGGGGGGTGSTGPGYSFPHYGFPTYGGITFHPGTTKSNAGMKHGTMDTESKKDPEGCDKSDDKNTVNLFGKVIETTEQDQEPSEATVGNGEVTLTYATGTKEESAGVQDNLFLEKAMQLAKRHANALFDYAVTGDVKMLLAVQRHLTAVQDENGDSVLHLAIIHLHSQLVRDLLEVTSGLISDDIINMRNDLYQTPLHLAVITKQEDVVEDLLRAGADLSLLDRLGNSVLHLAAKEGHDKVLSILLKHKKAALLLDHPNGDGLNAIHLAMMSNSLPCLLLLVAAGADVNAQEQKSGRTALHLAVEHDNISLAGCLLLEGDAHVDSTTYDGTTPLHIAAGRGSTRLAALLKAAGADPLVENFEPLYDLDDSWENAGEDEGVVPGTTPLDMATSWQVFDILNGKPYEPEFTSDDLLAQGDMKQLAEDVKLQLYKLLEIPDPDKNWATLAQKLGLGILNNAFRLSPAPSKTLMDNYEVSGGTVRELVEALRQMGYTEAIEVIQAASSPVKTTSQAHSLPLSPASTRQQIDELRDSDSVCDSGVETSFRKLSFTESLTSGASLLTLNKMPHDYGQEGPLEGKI

C[C@]12CC[C@@H]3c4ccc(O)cc4CC[C@H]3[C@@H]1CC[C@@H]2O
active: [2] 10.6 µM | [5] 50 µM
not listed: [10]
inactive: all other assays above

C#C[C@]1(O)CC[C@H]2[C@@H]3CCc4cc(O)ccc4[C@H]3CC[C@@]21C
not listed: [5]
inactive: all other assays above

O=C(c1ccc(OCCN2CCCCC2)cc1)c1c(-c2ccc(O)cc2)sc2cc(O)ccc12
inactive: [1] | [10] | [7] | [8]
active: [2] 65.9 µM | [3] 50 µM | [4] 77.9 µM | [5] 80 µM | [6] 50 µM | [9] 9.92 µM

C=C(C)C(N)=O
inactive: all assays above

CC/C(=C(\c1ccccc1)c1ccc(OCCN(C)C)cc1)c1ccccc1
inactive: [10] | [3] | [4] | [6] | [7] | [8] | [9]
active: [1] 86.1 µM and 92.9 µM | [2] 53.8 µM and 94 µM | [10] 81.9 µM | [4] 93.3 µM | [5] 42.3 µM and 15.8 µM | [6] 69.2 µM | [7] 79.9 µM | [8] 77.1 µM | [9] 81.1 µM

CCCCOCCOCCO
inactive: all assays above

COC(=O)c1ccc(C(=O)OC)cc1
inactive: all assays above
